This is an account of results in PubChem BioAssay AID489018 (Southern Research Specialized Biocontainment Screening …, 2010).

About 350 (15%) of roughly 2,300 compounds were called active. Not all results are given here. Potency and affinity values are given separately. A number with no mark means an inactive call. The rule behind the calls is not given here.

This experiment can be described thus: HepG2 cell cytotoxicity, dose response, cytotoxicity control for non-replicating M. tuberculosis project (AID 489018).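 Note: HepG2 human liver cells; 100% = vehicle-treated cells and 0% = background signal.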 The settings on record: series mostly up to 20 µM; viability: at the top concentration.
As usually defined, the viability is a read-out of living cells in per cent, often relative to untreated cells. With `CC1=C(/C=C/C(C)=N\NC(=O)c2ccncc2)C(C)(C)CCC1`, the “viability” value is 84.7%. For `O=C(COC(=O)COc1ccc(Nc2ccccc2)cc1)NCc1ccco1` the value was 103% [at 5 µM]; for `O=C(COc1ccccc1)Nc1nnc(-c2ccc(Cl)cc2)o1`, 105%; for `CC(C)Cc1cc(C(=O)Nc2ccc(F)cc2F)no1`, 99.7%. For `O=C(Nc1c(F)cc(F)cc1Br)c1cc(-c2ccccc2)on1` the value was 101%; for `O=C(N/N=C\c1ccc([N+](=O)[O-])s1)C1COc2ccccc2O1` (centres undefined), 96.5%; for `O=C(CCSc1nnc(-c2ccncc2)o1)Nc1cccc(Cl)c1`, 95.7%. For the compound `CCn1ccc(C(=O)Nc2cccc(Cl)c2)n1`, the “viability” value is 111% [at 5 µM]. The result for `Cc1noc2ncnc(Sc3ccc(Br)cc3)c12` reads 99.2%; that for `O=c1cc(-c2ccccc2Cl)oc2c([N+](=O)[O-])c(O)cc(O)c12`, 80.7%. With `CCOC(=O)c1ccc(NC2=CC(=O)C(=O)c3ccccc32)cc1`, the “viability” value was 92.8%.

Regarding `O=C1C=C(Nc2ccc(F)cc2)c2ccccc2C1=O`, the “viability” value was 96.4% [at 5 µM]. As to `CCN(CC)S(=O)(=O)c1ccc(C(=O)OCn2nnc3ccccc3c2=O)cc1`, the “viability” value was 91.7%. For `O=c1cc(-c2ccccc2Cl)oc2ccc([N+](=O)[O-])c(O)c12` the value was 87.9%; for `CCC/C(=N\NC(=O)c1ccco1)c1ccc(Cl)s1`, 103% [at 5 µM]; for `CCCc1cc(C(=O)Nc2ccccc2SC)no1`, 111%. For `Cc1ccc(C(=O)N/N=C\c2ccc([N+](=O)[O-])s2)cn1` the value was 77.5%. Consider `O=c1oc(/C=C/c2ccc([N+](=O)[O-])s2)nc2ccccc12`, for which the “viability” value is 111%. Consider `Cc1cc(C)n(CC(=O)N/N=C/c2ccc([N+](=O)[O-])s2)n1`, for which the “viability” value is 73.2%. Take `Cc1cc(C(=O)N/N=C/c2ccc([N+](=O)[O-])s2)n[nH]1`: the “viability” value was 78.5%.

As for `CCOC(=O)c1cc(-c2csc(COc3ccccc3)n2)on1`, the “viability” value was 104%. In the case of `O=C(N/N=C\C=C\c1ccco1)c1cncc(Br)c1`, the “viability” value was 87%. For the compound `CS(=O)(=O)Nc1cccc2cccnc12`, the “viability” value was 76%. For `Cc1cc(C)n2nc(S(=O)(=O)Nc3c(Cl)cccc3Cl)nc2n1` the value was 93.4%.

Consider `O=C(OCc1nnc(-c2ccccc2)o1)c1cc([N+](=O)[O-])ccc1Cl`, for which the “viability” value is 106%. The result for `O=c1c2cc(Cl)ccc2nc(-c2ccccc2Cl)n1O` reads 89.7%; that for `CCOC(=O)c1ccc(COC(=O)c2ccc(-c3nnc(-c4ccccc4)o3)cc2)o1`, 87.1%. For `Cc1cc(OCCCCn2ccnc2)cc(C)c1Cl` the value was 79.8%. For `O=C(c1ccc([N+](=O)[O-])cc1[N+](=O)[O-])N1CCc2ccccc21`, the “viability” value was 94.7%. For `Cc1ccc(S(=O)(=O)CCC(=O)Nc2nc(-c3ccncc3)cs2)cc1` the value was 88%; for `CC(/C=C/c1ccccc1F)=N\NC(=O)c1ccccc1`, 85.1%; for `O=C1c2ccccc2CC1Sc1nnc(-c2ccncc2)o1` (centres undefined), 93.4%. Take `O=S1(=O)C=C(Sc2nc3cc(Cl)ccc3o2)c2ccccc21`: the “viability” value was 97.2% [at 5 µM].

In the case of `O=C(O)c1[nH]c(=O)[nH]c(=O)c1F`, the “viability” value was 82.3%. The result for `CC1=NN(c2ccccc2)C(=O)C1C(=O)c1ccccc1` (centres undefined) reads 104%; that for `Nc1nc2ccccc2n1C(=O)c1ccc(F)cc1`, 93.2%. Take `C=CCc1ccc(OCC(O)CN2CCN(Cc3ccc(Cl)cc3)CC2)c(OC)c1` (centres undefined): the “viability” value was 79.2%. For `CCC(=O)Nc1nc2ccccc2n1Cc1ccccc1` the value was 73.6%. For `OC(COc1ccccc1Cl)CN1CCN(CC(O)COc2ccccc2Cl)CC1` (centres undefined), the “viability” value was 82.6%.

Regarding `O=C(COc1ccccc1)NCCSCc1ccc(Cl)cc1`, the “viability” value is 93.8%.

Take `O=C(Nc1ncc([N+](=O)[O-])s1)c1ccc2c(c1)OCO2`: the “viability” value was 70.5%. For `O=C(OCc1ccc(Cl)c(Cl)c1)c1ccccn1`, the “viability” value was 115%. Consider `COc1cc2c(cc1OC)CN(C(=O)c1ccc([N+](=O)[O-])o1)CC2`, for which the “viability” value was 90.2%. Turning to `O=C(Nc1sc2c(c1C(=O)O)CCCC2)c1ccc(F)cc1`, the “viability” value is 93.1%.

As to `O=C(Nc1sc2c(c1C(=O)O)CCCCC2)c1ccccc1F`, the “viability” value is 99.9%.

Turning to `O=C(c1ccc([N+](=O)[O-])o1)N1CCc2ccccc2C1`, the “viability” value was 102%. For `COc1ccccc1NC(=O)c1ccc([N+](=O)[O-])o1`, the “viability” value is 73.8%.

Regarding `CCOC(=O)COc1ccc2c3c(c(=O)oc2c1C)CCC3`, the “viability” value is 112%.

For `O=C(COC(=O)c1ccc(Cl)s1)c1ccc[nH]1`, the “viability” value is 103%. The result for `COc1ccccc1OCCNC(=O)c1cc([N+](=O)[O-])cc([N+](=O)[O-])c1` reads 102%. On to `O=C(OCC(=O)N1CCN(c2ccccc2)CC1)c1ccc2ccccc2n1`, for which the “viability” value was 100%. The result for `O=C(OCC(=O)c1c[nH]c2ccccc12)c1ccc([N+](=O)[O-])s1` reads 96.6%; that for `CCCCCC/C(=N/O)c1ccccn1`, 104% [at 5 µM]; that for `c1ccc(-c2nc(NCCCn3ccnc3)c3ccccc3n2)cc1`, 75.7%.

In the case of `Cc1cccc2cc(C#N)c(NCCCn3ccnc3)nc12`, the “viability” value is 95.8%. For `CC(C)OC(=O)c1cc(C(=O)c2cc(Cl)ccc2O)coc1=N` the value was 91.3%. The result for `O=C1NN(c2ccccc2)C(=O)/C1=C/c1ccc(Sc2ccc(Cl)cc2)o1` reads 100%. For `COC(=O)COc1ccc2c(-c3cccc([N+](=O)[O-])c3)cc(=O)oc2c1` the value was 106%; for `Cc1cc(NC(=O)c2cc([N+](=O)[O-])cc([N+](=O)[O-])c2)no1`, 110%.
